Measurements reported in PubChem BioAssay AID1159580 (chemical genetic matrix, 2015).
Among all 5,500 compounds or so, about 2,000 (36%) were called active. Roughly 18% stayed inconclusive and do not appear here. No stated cut-off is given here; in the data, active means normalized growth mostly below about 0.91 (no sharp cut-off); inconclusive means no clear call, values can overlap the other calls; inactive means mostly above about 0.92. This is one part of the list.

Experiment: chemical genetic growth profiling, strain panel (AID 1159580);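 further: tested at 20 µM; growth read once vehicle control cultures reached saturation at 30 °C; 1 = growth at the plate median or of vehicle wells; lower values mean less growth of the strain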
Details: S. cerevisiae deletion strains, growth OD

Measured: normalized growth

NNCc1ccccc1
inactive: locus YAL021C, strain ccr4, hits give low values 0.993 | locus YAL026C, strain drs2, hits give low values 0.986 | locus YAL030W, strain snc1, hits give low values 0.979 | locus YBL061C, strain skt5, hits give low values 0.983 | locus YBR009C, strain hhf1, hits give low values 1 | locus YBR023C, strain chs3, hits give low values 0.982 | locus YBR171W, strain sec66, hits give low values 0.97 | locus YBR231C, strain swc5, hits give low values 1.01 | locus YBR279W, strain paf1, hits give low values 0.982 | locus YCL011C, strain gbp2, hits give low values 0.99 | locus YCL016C, strain dcc1, hits give low values 0.982 | locus YCL069W, strain vba3, hits give low values 0.993 | locus YCR088W, strain abp1, hits give low values 0.974 | locus YDL005C, strain med2, hits give low values 0.992 | locus YDL040C, strain nat1, hits give low values 0.971 | locus YDR001C, strain nth1, hits give low values 0.989 | locus YDR069C, strain doa4, hits give low values 0.976 | locus YDR137W, strain rgp1, hits give low values 0.96 | locus YDR159W, strain sac3, hits give low values 0.983 | locus YDR195W, strain ref2 1.02 | locus YDR297W, strain sur2, hits give low values 0.989 | locus YDR334W, strain swr1, hits give low values 0.99 | locus YDR335W, strain msn5, hits give low values 1 | locus YDR392W, strain spt3, hits give low values 1 | locus YEL003W, strain gim4, hits give low values 0.996 | locus YEL037C, strain rad23, hits give low values 0.991 | locus YEL061C, strain CIN8 (second series), hits give low values 0.978 | locus YER015W, strain faa2, hits give low values 0.999 | locus YER016W, strain bim1, hits give low values 0.998 | locus YER111C, strain swi4, hits give low values 0.988 | locus YER155C, strain BEM2 (second series), hits give low values 0.989 | locus YFR010W, strain ubp6, hits give low values 0.989 | locus YGL167C, strain pmr1, hits give low values 0.989 | locus YGL173C, strain kem1, hits give low values 0.961 | locus YGL227W, strain vid30, hits give low values 0.994 | locus YGL240W, strain doc1, hits give low values 0.98 | locus YGL253W, strain hxk2, hits give low values 0.993 | locus YHR013C, strain ard1, hits give low values 1.03 | locus YHR027C, strain rpn1, hits give low values 0.997 | locus YHR142W, strain chs7, hits give low values 0.985 | locus YJL092W, strain hpr5, hits give low values 0.993 | locus YJL095W, strain BCK1 (second series), hits give low values 0.986 | locus YJL115W, strain asf1, hits give low values 0.987 | locus YJL129C, strain trk1, hits give low values 0.978 | locus YJL154C, strain vps35, hits give low values 0.986 | locus YJL164C, strain tpk1, hits give low values 0.98 | locus YJL166W, strain qcr8, hits give low values 0.997 | locus YJL187C, strain SWE1, hits give low values 0.987 | locus YKL160W, strain elf1, hits give low values 0.988 | locus YKR026C, strain gcn3, hits give low values 0.974 | locus YKR091W, strain srl3, hits give low values 0.985 | locus YLL001W, strain dnm1, hits give low values 0.983 | locus YLL026W, hits give low values 1 | locus YLL041C, strain sdh2, hits give low values 0.992 | locus YLR027C, strain aat2, hits give low values 0.991 | locus YLR221C, strain rsa3, hits give low values 0.978 | locus YLR258W, strain gsy2, hits give low values 0.987 | locus YLR262C, strain YPT6 (second series), hits give low values 0.906 | locus YLR320W, strain mms22, hits give low values 0.993 | locus YLR342W, strain FKS1, hits give low values 0.981 | locus YLR357W, strain rsc2, hits give low values 0.967 | locus YLR370C, strain arc18, hits give low values 0.983 | locus YLR384C, strain iki3, hits give low values 0.992 | locus YML120C, strain ndi1, hits give low values 0.979 | locus YMR058W, strain fet3, hits give low values 0.996 | locus YMR125W, strain sto1, hits give low values 0.986 | locus YMR129W, hits give low values 0.99 | locus YMR205C, strain PFK2, hits give low values 0.976 | locus YMR231W, strain pep5, hits give low values 0.994 | locus YNL071W, strain lat1, hits give low values 1.01 | locus YNL209W, strain ssb2, hits give low values 0.989 | locus YNL248C, strain rpa49, hits give low values 0.993 | locus YNL322C, strain KRE1 (second series), hits give low values 0.992 | locus YNR049C, strain mso1, hits give low values 0.99 | locus YOR001W, strain rrp6, hits give low values 0.994 | locus YOR070C, strain gyp1, hits give low values 0.989 | locus YOR080W, strain dia2, hits give low values 0.983 | locus YOR083W, strain WHI5, hits give low values 0.987 | locus YOR106W, strain vam3, hits give low values 0.963 | locus YOR265W, strain rbl2, hits give low values 1 | locus YOR270C, strain vph1, hits give low values 0.979 | locus YOR290C, strain snf2, hits give low values 0.987 | locus YPL051W, strain arl3, hits give low values 0.969 | locus YPL078C, strain atp4, hits give low values 0.997 | locus YPL106C, strain sse1, hits give low values 0.963 | locus YPL240C, strain hsp82, hits give low values 1
